We go through twelve compounds from PubChem BioAssay (NCI).

Test systems include SR leukemia; RPMI-8226 leukemia; OVCAR-8 ovarian; OVCAR-5 ovarian; OVCAR-4 ovarian; SK-OV-3 ovarian; IGROV1 ovarian; OVCAR-3 ovarian; HS 578T breast; NCI/ADR-RES ovarian.
What all share (assay): NCI-60 one-dose screen, 48 h (100 = growth as untreated, 0 = no growth, -100 = all killed)
Conditions in all cases: 10 µM unless noted

The structures appear in SMILES notation. The panel holds about 83,000 compounds, 20% with a hit somewhere; the sample as a whole holds those more often.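 The test compound was applied at a single concentration to cells in 96-well plates for 48 hours, and percent growth was recorded.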 A number with no mark means an inactive call. The source made the active and inactive calls. The calls were made as follows: active = growth percent below 10; inactive = the rest.

With `CCOC(=O)c1c(-c2ccc(Cl)cc2)c(C#N)c2c(C#N)c(N)nn2c1N`, the growth in the experiment on SR leukemia is 11.9%; in the experiment on RPMI-8226 leukemia, 49.3%; in the experiment on OVCAR-8 ovarian, 75.9%; in the experiment on OVCAR-5 ovarian, 83.4%; in the experiment with OVCAR-4 ovarian, 77.3%; in the experiment with SK-OV-3 ovarian, 84.1%. Besides, the growth is 62.2% in the experiment on IGROV1 ovarian, 65.4% in the experiment on OVCAR-3 ovarian, 75.3% in the experiment on HS 578T breast and 63.1% with NCI/ADR-RES ovarian.
Take `COc1ncc2cc1NS(=O)(=O)c1cccc(c1)C(=O)NCC1=CC=C(S1)c1ncnc3c1SC2=C3C`: the growth with SR leukemia is -3.91% (active); with RPMI-8226 leukemia it was -31.3% (active); with OVCAR-8 ovarian, 20.6%; in the experiment with OVCAR-5 ovarian, -26.2% (active); in the experiment on OVCAR-4 ovarian, -24.1% (active); in the experiment on SK-OV-3 ovarian it was 5.33% (active). Besides, the growth was -24.5% (active) with IGROV1 ovarian, -73.1% (active) in the experiment with OVCAR-3 ovarian, 12.7% with HS 578T breast and 10.6% in the experiment with NCI/ADR-RES ovarian.
With `COc1cc2oc(-c3cccc(NC(=O)c4ccc5c(c4)OCO5)c3)cc(=O)c2c(OC)c1OC`, the growth in the experiment with SR leukemia is 11.5%; in the experiment with RPMI-8226 leukemia, -53.7% (active); with OVCAR-8 ovarian it was 46.3%; in the experiment on OVCAR-5 ovarian, 93.9%; in the experiment on OVCAR-4 ovarian, 58.1%; in the experiment on SK-OV-3 ovarian, 98.1%. The growth is 47% with IGROV1 ovarian, 53% with OVCAR-3 ovarian, 45.2% with HS 578T breast and 57.6% in the experiment with NCI/ADR-RES ovarian.
Consider `COc1cc(OC)cc(C2C(C#N)=C(N)Oc3c2ccc2ccc(O)cc32)c1` (stereo not given), for which the growth in the experiment on SR leukemia is 12.6%; in the experiment on RPMI-8226 leukemia it was 8.83% (active); in the experiment with OVCAR-8 ovarian, 18.1%; in the experiment with OVCAR-5 ovarian, 33.1%; in the experiment on OVCAR-4 ovarian it was 55.6%; in the experiment with SK-OV-3 ovarian, 42.3%. Further, the growth was 14.3% in the experiment with IGROV1 ovarian, -16% (active) in the experiment with OVCAR-3 ovarian, 53.2% in the experiment on HS 578T breast and -8.97% (active) in the experiment with NCI/ADR-RES ovarian.
`CCOc1ccc(NC(=O)c2cc(OC)c(OC)c(OC)c2)cc1`: the growth was 24.7% in the experiment with SR leukemia; 27% with RPMI-8226 leukemia; 49.5% in the experiment with OVCAR-8 ovarian; 94% in the experiment on OVCAR-5 ovarian; 65% in the experiment on OVCAR-4 ovarian; 40.6% in the experiment with SK-OV-3 ovarian. In addition, the growth was 53.1% in the experiment with IGROV1 ovarian, -3.43% (active) with OVCAR-3 ovarian, 26.8% in the experiment with HS 578T breast and 11.5% in the experiment with NCI/ADR-RES ovarian.
`CCc1ccc(CCC(=O)Nc2ncc(Cc3ccc(Cl)cc3)s2)o1`: the growth is 18.4% in the experiment with SR leukemia; 31.5% in the experiment with RPMI-8226 leukemia; 31.3% with OVCAR-8 ovarian; 52.1% in the experiment on OVCAR-5 ovarian; 63.8% in the experiment on OVCAR-4 ovarian; 37.4% in the experiment with SK-OV-3 ovarian. Besides, the growth is 34.8% with IGROV1 ovarian, 1.07% (active) in the experiment with OVCAR-3 ovarian, 2.63% (active) in the experiment on HS 578T breast and 17.3% with NCI/ADR-RES ovarian.
Take `O=C(/C=C/c1ccccc1)Nc1ncc(Cc2ccccc2)s1`: the growth in the experiment on SR leukemia is 15.3%; with RPMI-8226 leukemia, 20.2%; in the experiment on OVCAR-8 ovarian, 23.7%; with OVCAR-5 ovarian, 18.5%; with OVCAR-4 ovarian it was 14.1%; with SK-OV-3 ovarian, 15.4%. The growth in the experiment on IGROV1 ovarian was 26.1%; in the experiment on OVCAR-3 ovarian, -34.1% (active); in the experiment on HS 578T breast, 10.4%; in the experiment with NCI/ADR-RES ovarian, 2.68% (active).
As to `COc1cc(C(=O)/C=C/c2c(-c3cccs3)nc3ccccn23)cc(OC)c1OC`, the growth was 13.8% in the experiment on SR leukemia; -9.49% (active) with RPMI-8226 leukemia; 9.84% (active) in the experiment on OVCAR-8 ovarian; 18.4% in the experiment on OVCAR-5 ovarian; 13.1% in the experiment on OVCAR-4 ovarian; 3.6% (active) with SK-OV-3 ovarian. Also, the growth in the experiment on IGROV1 ovarian was 13.1%; in the experiment on OVCAR-3 ovarian, -36.5% (active); with HS 578T breast it was -1.24% (active); with NCI/ADR-RES ovarian, -15.6% (active).
With `COc1cc(-c2nc3occn3c2-c2ccnc(NCCCNS(=O)(=O)c3ccccc3)n2)ccc1F`, the growth in the experiment with SR leukemia was 56.4%; in the experiment on RPMI-8226 leukemia it was 5.21% (active); with OVCAR-8 ovarian it was 21.9%; in the experiment on OVCAR-5 ovarian it was 111%; in the experiment on OVCAR-4 ovarian, 33%; with SK-OV-3 ovarian it was 59.2%. Moreover, the growth in the experiment on IGROV1 ovarian is 49.8%; with OVCAR-3 ovarian it was 66.2%; in the experiment with HS 578T breast, 75.6%; in the experiment on NCI/ADR-RES ovarian it was 20.5%.
On to `COc1ccc(/C=C/C(=O)c2ccc(NC(=O)CSc3nnc(-c4cc(-c5ccccc5)nc5ccccc45)n3-c3ccccc3)cc2)cc1`, for which the growth with SR leukemia was 79.7%; in the experiment on RPMI-8226 leukemia, 96.6%; in the experiment with OVCAR-8 ovarian, 93.5%; with OVCAR-5 ovarian, 93.4%; in the experiment on OVCAR-4 ovarian, 96%; in the experiment on SK-OV-3 ovarian it was 109%. For the same compound, the growth in the experiment on IGROV1 ovarian was 111%; with OVCAR-3 ovarian, 102%; in the experiment with HS 578T breast, 93.1%; in the experiment on NCI/ADR-RES ovarian, 97.1%.
With `COc1ccc2c(c1)c(-c1cc(-c3cn(C)c4ccc(OC)cc34)on1)cn2C`, the growth in the experiment on SR leukemia was 104%; with RPMI-8226 leukemia, 84.6%; with OVCAR-8 ovarian it was 97.5%; in the experiment with OVCAR-5 ovarian it was 78.5%; with OVCAR-4 ovarian, 112%; in the experiment on SK-OV-3 ovarian, 93.3%. For the same compound, the growth in the experiment with IGROV1 ovarian is 87.4%; in the experiment with OVCAR-3 ovarian, 107%; with HS 578T breast it was 90.3%; with NCI/ADR-RES ovarian, 95.4%.
As for `C=C(C)[C@@H]1CC[C@]2(CO)CC[C@]3(C)[C@H](CC[C@@H]4[C@@]5(C)CCC(NCCc6ccc(O)cc6)C(C)(C)[C@@H]5CC[C@]43C)[C@@H]12` (stereo not given in full), the growth in the experiment on SR leukemia is -46.8% (active); in the experiment with RPMI-8226 leukemia, -53.5% (active); with OVCAR-8 ovarian, -79.4% (active); with OVCAR-5 ovarian, -72.4% (active); with OVCAR-4 ovarian, -89.3% (active); with SK-OV-3 ovarian, 75.8%. For the same compound, the growth in the experiment with IGROV1 ovarian is -85.5% (active); in the experiment with OVCAR-3 ovarian, -95% (active); with HS 578T breast, -54.5% (active); with NCI/ADR-RES ovarian, -71% (active).
